Compounds with a hit are over-represented: about 2.6% of the library has one in this group of screens.
TLR9-MyD88 block: TLR9-MyD88 interaction inhibition; Q9NR96+Q99836; CHO BLA complementation TLR9-MyD88, CCF4 FRET ratio; inhibition, % at 4.98 µM; 340,000 compounds, 0.21% hits;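 active means inhibition above the mean over all tested compounds plus 3 SD, cut at about 21% in these data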
ABHD5 PLIN5 PPI: blocks binding of human ABHD5 to perilipin-5; Q00G26+Q8WTS1; Split G. princeps luciferase complementation, luminescence, 4 h; inhibition, % at 4 µM; 360,000 compounds, 0.78% hits; AID 602281;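 active means inhibition above the mean inhibition across every tested compound plus 3 SD, cut at about 22% in these data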
Target sequence (Q00G26 whole entry, looked up): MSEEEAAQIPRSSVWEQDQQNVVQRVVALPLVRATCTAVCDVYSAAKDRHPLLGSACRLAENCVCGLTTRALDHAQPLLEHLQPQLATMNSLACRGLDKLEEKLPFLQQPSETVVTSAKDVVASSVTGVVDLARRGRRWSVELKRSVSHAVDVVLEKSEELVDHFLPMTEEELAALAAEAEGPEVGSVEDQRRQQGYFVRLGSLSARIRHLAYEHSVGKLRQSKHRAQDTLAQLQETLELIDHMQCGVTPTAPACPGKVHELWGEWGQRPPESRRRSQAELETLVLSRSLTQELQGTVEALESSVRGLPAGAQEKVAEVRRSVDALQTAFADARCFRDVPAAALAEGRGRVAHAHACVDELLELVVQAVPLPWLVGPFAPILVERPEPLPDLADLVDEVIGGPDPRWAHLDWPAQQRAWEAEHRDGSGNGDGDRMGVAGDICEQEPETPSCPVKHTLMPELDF
Target sequence (Q8WTS1 whole entry, looked up): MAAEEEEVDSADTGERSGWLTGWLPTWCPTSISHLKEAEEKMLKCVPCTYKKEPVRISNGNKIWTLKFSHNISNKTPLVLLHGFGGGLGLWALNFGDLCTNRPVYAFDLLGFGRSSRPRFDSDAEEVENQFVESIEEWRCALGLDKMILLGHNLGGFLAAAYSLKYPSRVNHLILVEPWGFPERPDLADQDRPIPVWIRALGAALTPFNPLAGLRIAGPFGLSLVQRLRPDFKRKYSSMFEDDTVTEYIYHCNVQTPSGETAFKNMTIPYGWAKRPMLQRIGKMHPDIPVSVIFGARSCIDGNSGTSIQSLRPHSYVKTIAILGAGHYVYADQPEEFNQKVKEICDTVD
TLR4-MyD88 BLA: TLR4-MyD88 interaction inhibition in cells; O00206+Q99836; AID 861; 200,000 compounds, 0.18% hits; inhibition, % at 8.4 µM; HeLa CL3-4 TLR4/MyD88 BLA complementation, FRET ratio; in the data active means inhibition above about 25%
Granule exo inh: lytic granule exocytosis inhibition. TALL-104 LAMP-1 surface exposure, flow cytometry; cells stimulated with thapsigargin and PMA. inhibition, % at 10 µM. 360,000 compounds, 0.66% hits;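 active means inhibition above about 55%, limit read from the data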
NOD2-RIPK2 inh: NOD2-RIPK2 protein interaction inhibition; O43353; CHO BLA complementation NOD2-RIPK2, CCF4 ratio; inhibition, % at 4.98 µM; 360,000 compounds, 0.38% hits; AID 624267; in the data active means inhibition above about 21%
PRMT1 FP inh: blocks human protein arginine methyltransferase 1 | Q99873 | recombinant PRMT1, activity-based probe fluorescence polarization | inhibition, % at 2.79 µM | 370,000 compounds, 1.3% hits | AID 652257;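 active means inhibition above about 21% made by adding two undisclosed values, limit read from the data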
Exocytosis CP01: blocks lytic granule exocytosis | TALL-104 cells, LAMP-1 externalization, flow cytometry; stimulated with PMA plus thapsigargin | inhibition, % at 10 µM | shares compounds with Granule exo inh | 1,500 compounds, 11% hits; in the data active means inhibition above about 60%
Hits are given with their value; - = inactive; . = no result shown.

SMILES	TLR9-MyD88 block	ABHD5 PLIN5 PPI	TLR4-MyD88 BLA	Granule exo inh	NOD2-RIPK2 inh	PRMT1 FP inh	Exocytosis CP01
CC(CNC(=O)[C@@H](Cc1ccccc1)NC(=O)[C@H]1O[C@@H](n2ccc(=O)[nH]c2=O)[C@H](O)[C@@H]1O)c1ccccc1 (stereo not given in full)	.	.	.	.	.	-	.
COCCn1c(=O)sc2ccccc2c1=O	-	-	-	-	-	-	.
O=C(CCCCCN1C(=O)C2C3C=CC(C3)C2C1=O)Nc1cc(F)cc(F)c1 (stereo not given)	.	.	.	.	.	-	.
COC(=O)[C@]12CCCCC=C1N(Cc1cccc3ccccc13)C(=O)[C@H](CC(=O)NCc1ccc(OC)c(OC)c1)C2	.	-	.	70	-	-	97
NNC(=O)c1cc2c(N3CCC(Cc4ccccc4)CC3)ncnc2s1	-	-	-	-	-	-	.
COc1ccc(C(CCNCc2ccc(N(C)C)cc2)C(C)C)cc1 (stereo not given)	-	-	.	69	-	-	-
COc1ccccc1OCCCCn1ncc2ccc(OC)c(OC)c2c1=O	-	-	.	78	-	-	-
CN(Cc1ccc2ccccc2c1)C(=O)c1ccc(C(F)(F)F)cc1	-	-	.	60	-	-	-
Nc1[nH]c(C(=O)c2ccc(Br)cc2)c(-c2ccncc2)c1C(=O)c1ccccc1	.	.	.	.	.	-	.
COCCCn1c(SCc2ccccc2)nc2cc(OC)c(OC)cc2c1=N	-	-	-	84	-	-	-
CCN(CC)c1ccc2cc(-c3nc(-c4cc5ccccc5oc4=O)cs3)c(=O)oc2c1	-	-	.	81	-	-	-
CCOc1cc(CNCCc2ccc(S(N)(=O)=O)cc2)ccc1OCc1ccc(Cl)cc1	-	28	-	103	-	-	94
CC1(C)c2ccccc2N2CCC(=O)NC21/C=C/c1ccco1 (stereo not given)	-	-	-	-	-	-	.
O=C(OCCN1CCN(C2CN(Cc3cn(Cc4ccccc4Cl)nn3)S(=O)(=O)C2)CC1)c1cccs1 (stereo not given)	.	.	.	.	.	-	.
Oc1ccc(-c2c(-c3ccsc3)sc3ccccc23)cc1	-	-	.	87	-	-	-
CCOC(=O)c1cc(-c2csc(Nc3c(C)cc(C)cc3C)n2)on1	-	-	.	91	-	-	86
COc1ccc(C(=O)C(CN2CCOCC2)c2ccccc2)cc1 (stereo not given)	-	-	-	-	-	-	.
COc1ccc(C)cc1NC(=O)c1ccccc1N(C)S(=O)(=O)c1ccccc1	-	-	.	-	-	-	.
C[C@H]1CN(C(=O)OC(C)(C)C)CCN1c1ccc(N2CC[C@@H](O)C2)c(C#N)c1	.	.	.	.	.	-	.
COc1ccc(NC(=O)Cc2ccc(-c3ccccc3)cc2)cn1	-	-	-	-	-	-	.
CCc1cc2ccc(C)cc2nc1SCC(=O)NC1CCCC1	-	-	.	82	-	-	-
O=C(Nc1ccc2nc(-c3cccs3)c(-c3cccs3)nc2c1)NC1CC1	-	-	-	99	-	-	103
O=c1ccn2c(n1)OC1CC2OC1COC(c1ccccc1)(c1ccccc1)c1ccccc1 (stereo not given)	.	.	.	.	.	-	.
CC1=NC2=CC=CC3=NC(C(Cl)(Cl)Cl)=NC(=N1)N23	.	.	.	.	.	-	.
CCOc1ccccc1N(C(=O)c1ccco1)C(C(=O)NC1CCCC1)c1cccs1 (stereo not given)	-	-	.	60	-	-	-
SMILES	TLR9-MyD88 block	ABHD5 PLIN5 PPI	TLR4-MyD88 BLA	Granule exo inh	NOD2-RIPK2 inh	PRMT1 FP inh	Exocytosis CP01
CC(C)Nc1ccc(Nc2ccnc3cc4ccccc4cc23)cc1	-	-	.	79	-	-	-
O=C(Nc1nc2ccc(SC(F)F)cc2s1)c1ccc(NS(=O)(=O)c2ccc(F)c(F)c2)cc1	-	-	-	76	-	-	104
O=C(O)CC1NC(=S)N(Cc2ccccc2)C1=O (stereo not given)	-	-	.	-	-	-	.
COc1cccc(C(C(=O)NC2CCCCC2)N(C(=O)c2ccco2)c2ccccc2OC)c1 (stereo not given)	-	-	.	89	-	-	-
CCN(C(=O)CSc1nc(C)nc2sc(C)c(C)c12)c1ccc(F)cc1	-	-	.	-	-	-	.
c1ccc(CCNc2ccnc3cc4ccccc4cc23)cc1	-	-	-	56	-	-	92
COc1ccc(Br)cc1C(=O)Nc1ccccc1N1CCCC1	-	-	.	-	-	-	.
CC(C)(C)C1CCC(OCC(O)CN2CCN(Cc3ccccc3)CC2)CC1 (stereo not given)	-	-	-	72	-	-	-
CCOC(=O)c1ccc(-n2c(C)ccc2C)cc1	-	-	-	-	-	-	.
Cc1cccc(CCNC(=O)Cn2ncc3c([nH]c4ccccc43)c2=O)c1	-	-	.	-	-	.	.
COc1cccc(OC)c1C(=O)Oc1ccc2c(c1)O/C(=C\c1ccncc1)C2=O	-	-	-	60	-	-	-
CCOC(=O)c1cc(-c2csc(-c3cccc(Cl)c3)n2)on1	-	-	.	-	-	-	.
CC(C)C[C@H]1COc2cc(Br)ccc2S(=O)(=O)N1Cc1ccc(Cl)cc1	.	.	.	.	.	-	.
C=C(C)COc1ccc(-c2n[nH]c(C)c2-c2ccc(OC)cc2)c(O)c1	-	-	-	65	-	-	98
O=C(NCc1cccnc1)c1ccc(-c2ccc(Cl)cc2)o1	-	-	-	-	-	-	.
COc1ccc(C(=O)N(CCc2ccccc2)Cc2cccs2)c(OC)c1	-	-	.	64	-	-	-
CC(C)(C)NC(=O)C(c1cccc2ccccc12)n1c(=O)c(-c2ccccc2)nc2ccccc21 (stereo not given)	.	-	.	-	-	-	.
O=C1c2ccccc2NC(c2cc(Cl)cc(Cl)c2O)N1CCc1ccccn1 (stereo not given)	.	.	.	.	.	-	.
O=C(Nc1ccc(N2CCN(c3ncccc3C(F)(F)F)CC2)nc1)c1cccs1	-	-	.	75	-	-	-
CS(=O)(=O)N(CC(=O)Nc1cccc(Cl)c1)c1ccccc1Cl	-	-	-	85	-	-	-
COc1cccc2c1[C@H](/C=C/c1ccccc1)[C@@H]([C@H](O)CO)OC2	.	.	.	.	.	-	.
CCOC(=O)N1CCN(C(=O)C[C@H]2C[C@@]3(C(=O)OC)C(=C[C@H](COCc4ccccc4)O[C@@H]3C)N(Cc3ccco3)C2=O)CC1	.	.	.	.	.	-	.
COC(=O)[C@]12C[C@H](CC(=O)N3CCSCC3)C(=O)N(CCc3ccc(OC)c(OC)c3)C1=C[C@H](COCc1ccccc1)O[C@@H]2C	.	.	.	.	.	-	.
COc1cc2c(cc1OC)C(C(=O)O)C(c1ccc3c(c1)OCO3)N(C)C2=O (stereo not given)	.	.	.	.	.	-	.
Cc1ccc(C(=O)N/C(=C\c2ccc(-c3ccccc3[N+](=O)[O-])o2)C(=O)NCCCN(C)C)cc1	-	-	.	77	-	-	-
Cn1c(=O)c2c(nc(N3CCN(c4ccccc4)CC3)n2CCCc2ccccc2)n(C)c1=O	-	-	-	74	-	-	-
O=C(Nc1ccc2oc(-c3ccccc3F)nc2c1)c1ccc2c(c1)OCCO2	-	-	-	85	-	-	-
